From PubChem BioAssay (NCI)
About 83,000 compounds went through this panel and 20% of them were active in at least one assay; those are over-represented in the sample as a whole.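 How to read the values: 0–100, growth inhibition (40 = 60% inhibited); 0, no net growth; -100 to 0, cell death (-40 = 40% of starting cells died; -100 = all dead).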 A number with no mark means an inactive call. Calls of active or inactive are those of the source. The calls were made as follows: active = growth percent below 10; inactive = the rest.

Each molecule was assayed on MCF7 breast (assay: NCI-60 one-dose screen, 48 h (100 = growth as untreated, 0 = no growth, -100 = all killed)). Conditions: 10 µM unless noted.
`O=C1C[C@@H](c2ccccc2)Oc2c(Cc3ccccc3O)c(O)c(Cc3cc(Cc4cc(Cc5ccccc5O)ccc4O)ccc3O)c(O)c21` gave a growth of 92.2%. `N/C(=N\OC(=O)CSc1nc2ccccc2s1)c1ccc(Cl)cc1` was tested, and the growth was 97.4%. In the case of `O=C(NNc1nc2cc(F)cc(F)c2n2cccc12)c1ccncn1`, the growth is reported as 4.99% (active). Molecule `CCCC(=O)NC(c1cccnc1)c1cc(Cl)c2cccnc2c1O` (stereo not drawn) has a growth of 12.5%. `COc1cc(-c2nc(SCc3ccc(C)cc3)[nH]c(=O)c2C#N)ccc1OCc1ccccc1` gave a growth of 94.5%. `Cc1nn(-c2ccccc2)cc1/C=N/Nc1nc(Nc2ccccc2)nc(Nc2ccc(S(N)(=O)=O)cc2)n1` was tested, and the growth was -69.9% (active). `COc1cc2c3c(n(CCCNC4CCCCC4)c(=O)c2cc1OC)-c1cc2c(cc1C3=O)OCO2` was tested, and the growth was -78.1% (active). `COc1cc(O)c2c(c1)/C=C/C[C@H](O)[C@H](O)C(=O)/C=C\C[C@H](C)OC2=O` was tested, and the growth was 0.782% (active). For `COc1cc(C2CC(c3ccc(Nc4nc(NCCO)nc(Nc5ccc(Cl)cc5)n4)cc3)=Nc3c(N)nc(N)nc3N2)cc(OC)c1OC` (stereo not drawn), the growth was 42.7%. `O=C(c1ccc(O)cc1)[C@@H]1[C@@H]2CCCN2[C@@]2(C(=O)N(C(=O)c3ccc(F)cc3)c3ccccc32)[C@H]1c1ccc(F)cc1` showed a growth of 86.3%.

Each molecule was assayed on HCT-116 colon in the same assay as above. Conditions: 10 µM unless noted.
`COc1ccc(N2CCN(C(=O)CSc3ccc(-c4nc5cc(C)c(C)cc5[nH]4)cn3)CC2)cc1` was tested, and the growth was 74.3%. For `COc1ccc(Cn2cc3c(c2-c2ccccc2)CCCc2cnoc2-3)cc1`, the growth was 28.8%. Work on `O=C1Nc2ccc(Cl)cc2/C1=C/c1ccc(OCc2ccc(Br)cc2F)cc1` yielded a growth of 96.7%. For `Nc1nc(-c2cccc([N+](=O)[O-])c2)c(N=Nc2ccccc2Cl)s1`, the growth was 32.6%. `Oc1ccc(-c2nnc(SCc3ccc(O)c4ncccc34)o2)cc1` was tested, and the growth was 7.61% (active). For `Oc1ccc(CSc2nnc(-c3ccccc3)n2-c2ccccc2)c2cccnc12`, the growth was 10.8%. Molecule `Oc1ccc(-c2nnc(SCc3ccc(O)c4ncccc34)n2-c2ccccc2)cc1` has a growth of 12.7%. With `O=C1[C@@H]2Cc3c([nH]c4ccccc34)[C@H](c3c(Cl)cccc3Cl)N2C(=O)CN1C1CCN(Cc2ccccc2)CC1` the growth was -32.8% (active). For `CC1COc2c(N3CCN(C)CC3)c(F)cc3c(=O)c(C(=O)N/N=C/c4cc[nH]c4)cn1c23` (stereo not drawn), the growth was -80.1% (active). `COc1cc(C(=O)C[n+]2ccc3ccccc3c2)cc(OC)c1OC` was tested, and the growth was 95.9%. `O=C(NNc1nc2cc(F)cc(F)c2n2cccc12)c1ncccn1` showed a growth of 20.1%. `O=C(N/N=C\c1ccc(Cl)cc1)c1ccc2nc(-c3ccc(Br)cc3)[nH]c2c1` was tested, and the growth was -86.8% (active). With `C=CCn1c(SCC(=O)Nc2cccc(C(=O)/C=C/c3ccc(C)cc3)c2)nc2ccccc2c1=O` the growth was 13.7%. For `CCOC(=O)c1c(NCC(=O)Nc2ccc(Br)cc2)sc2c1CCCC2`, the growth was 7.99% (active). `O=c1[nH]c(CNc2ccc(NCc3c(-c4ccccc4)no[n+]3[O-])cc2)nc2c1cnn2-c1ccccc1` gave a growth of 49.6%. Work on `CCNC(=O)Oc1ccc(/C(=C(/C)c2ccccc2)c2ccc(OCCN3CCCC3)cc2)cc1` yielded a growth of 38.3%. Work on `O=C(CCCCCCN1CC(=O)N2[C@@H](c3ccccc3)c3[nH]c4ccccc4c3C[C@H]2C1=O)NO` yielded a growth of 20.9%. `Cc1cc(-c2ccc3nc(N)sc3c2)nc2ccc3[nH]ncc3c12` showed a growth of 21.8%. For `CCN1C(=O)N(CC)C2SC(N/N=C/c3ccccc3F)=NC21` (stereo not drawn), the growth was 13.6%. For `COc1ccc(NC2=C(Cl)C(=O)C(C)=C(C)C2=O)cc1`, the growth was 63.4%. Molecule `Oc1ccccc1-c1nnc(SCc2ccc(O)c3ncccc23)n1-c1ccccc1` has a growth of 12.6%. `Cc1ccc(NC(=O)c2cc(/C=C/C(=O)NO)cc(C(F)(F)F)c2)cc1Nc1nccc(-c2cccnc2)n1` was tested, and the growth was -12.9% (active). For `Cc1nn(-c2ccc(Br)cc2)c2nc(CCl)[nH]c(=O)c12`, the growth was 98.3%. In the case of `CCn1c2ccc(/C=N/NS(=O)(=O)CCN(C)C)cc2c2cc(/C=N/NS(=O)(=O)CCN(C)C)ccc21`, the growth is reported as 99.4%. In the case of `CC(C)Sc1nc(NC2CC2)c(C#N)c(-c2ccccc2)n1`, the growth is reported as 53.2%. Molecule `CCOC(=O)c1nn(-c2ccccc2)c(=O)c2c(N)c(C#N)c(-c3cccs3)cc12` has a growth of 52.8%. With `COc1cc(/C=N/n2cnc3oc(-c4ccccc4)cc3c2=N)cc(CN2CCCC2)c1O` the growth was -77.8% (active). Work on `Oc1ccccc1/C=N/Nc1nc(N/N=C/c2ccccc2O)nc(N2CCOCC2)n1` yielded a growth of 19.2%. For `O=C1C[C@@H](c2ccccc2)Oc2c(Cc3ccccc3O)c(O)c(Cc3cc(Cc4cc(Cc5ccccc5O)ccc4O)ccc3O)c(O)c21`, the growth was 96.7%. In the case of `N/C(=N\OC(=O)CSc1nc2ccccc2s1)c1ccc(Cl)cc1`, the growth is reported as 105%. `O=C(NNc1nc2cc(F)cc(F)c2n2cccc12)c1ccncn1` gave a growth of 18.6%. For `CCCC(=O)NC(c1cccnc1)c1cc(Cl)c2cccnc2c1O` (stereo not drawn), the growth was 29.1%. `COc1cc(-c2nc(SCc3ccc(C)cc3)[nH]c(=O)c2C#N)ccc1OCc1ccccc1` showed a growth of 112%. With `Cc1nn(-c2ccccc2)cc1/C=N/Nc1nc(Nc2ccccc2)nc(Nc2ccc(S(N)(=O)=O)cc2)n1` the growth was -40.9% (active). In the case of `COc1cc2c3c(n(CCCNC4CCCCC4)c(=O)c2cc1OC)-c1cc2c(cc1C3=O)OCO2`, the growth is reported as -72.3% (active). With `COc1cc(O)c2c(c1)/C=C/C[C@H](O)[C@H](O)C(=O)/C=C\C[C@H](C)OC2=O` the growth was -16.3% (active). Molecule `COc1cc(C2CC(c3ccc(Nc4nc(NCCO)nc(Nc5ccc(Cl)cc5)n4)cc3)=Nc3c(N)nc(N)nc3N2)cc(OC)c1OC` (stereo not drawn) has a growth of 23.6%. `O=C(c1ccc(O)cc1)[C@@H]1[C@@H]2CCCN2[C@@]2(C(=O)N(C(=O)c3ccc(F)cc3)c3ccccc32)[C@H]1c1ccc(F)cc1` gave a growth of 91.4%.
